# Hit rate of the full screen: of about 16,000 compounds, about 5,700 (36%) were called active. About 24% were inconclusive and are not listed. The list shows a part of the results. Unmarked numbers belong to inactive results. Calls follow the shape of the dose curve; as a rule, active = well fitted curve in the direction sought with a large enough effect; inconclusive = small, poorly fitted or top-dose-only effect, or effect the other way; inactive = no such curve, though single readings can be large or run the other way.
# Biological target: Cytochrome P450 1A2 (Homo sapiens) (UniProt P05177)
# Sequence (P05177 whole entry, looked up): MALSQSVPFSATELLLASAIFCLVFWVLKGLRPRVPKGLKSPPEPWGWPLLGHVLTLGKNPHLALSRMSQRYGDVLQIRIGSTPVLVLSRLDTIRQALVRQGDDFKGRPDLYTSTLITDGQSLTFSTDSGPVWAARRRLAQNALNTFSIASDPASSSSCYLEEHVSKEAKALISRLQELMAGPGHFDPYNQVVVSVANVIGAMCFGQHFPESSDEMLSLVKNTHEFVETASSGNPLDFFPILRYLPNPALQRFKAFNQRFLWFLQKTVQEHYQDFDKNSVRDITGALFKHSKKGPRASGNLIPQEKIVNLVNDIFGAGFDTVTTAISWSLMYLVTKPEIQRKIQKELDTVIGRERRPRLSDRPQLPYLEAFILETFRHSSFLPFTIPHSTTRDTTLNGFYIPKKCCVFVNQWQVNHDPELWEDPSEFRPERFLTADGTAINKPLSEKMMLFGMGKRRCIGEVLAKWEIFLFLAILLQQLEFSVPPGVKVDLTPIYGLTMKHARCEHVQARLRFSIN
# Assay: Cytochrome panel assay with activity outcomes
# Conditions: recombinant CYP, pro-luciferin dealkylation, luminescence, p450-cyp1a2; series mostly up to 57.1 µM; activity, negative = inhibition: at the top concentration
# % is scaled to controls: 0 for no effect and ±100 for the full control effect.
SMILES,"activity, negative = inhibition",AC50
O=c1c2ccccc2sc2c(CO)ccc(NCCN3CCCCC3)c12,–,1580 nM (active)
Cc1noc(C)c1-c1nc(NC2CCNCC2)c2ccccc2n1,–,5010 nM (active)
Cc1ccc(OCc2ccc(C(=O)Nc3nccs3)o2)cc1C,–,631 nM (active)
NC(=O)CNC(=O)[C@@H]1CC2(CC(c3ccc(Cl)cc3)=NO2)CN1C(=O)c1ccccc1 (some centres not stated),11.7%,–
CCCCCCCCN1C(=O)N(C)C(N(O)C(=O)NC)C1(C)C (configuration not stated),15.6%,–
CSc1ccccc1NC(=O)CSCc1ccc(C)cc1,–,7080 nM (active)
Cc1cc(C)nc(Nc2n[nH]c(COc3cccc4ccccc34)n2)n1,–,15800 nM (active)
Cc1ccc(Cl)c(Nc2ccccc2C(=O)O)c1Cl,-11.5%,–
CC(C)(C)NS(=O)(=O)c1ccc(NC(=O)NC2CCCCC2)cc1,-10.9%,–
c1ccc(Nc2ncncc2-c2ccc3c(c2)OCO3)cc1,–,316 nM (active)
O=C1O[C@@H]([C@H](O)[C@H](O)[C@H](O)CO)[C@@H](O)[C@@H]1O,-12.7% [at 11.4 µM],–
COc1ccc(CNc2ccnc(-c3c(C)noc3C)n2)c(OC)c1,–,1260 nM (active)
Cc1cccc(N(CC(=O)NC2CCCC2)C(=O)c2cc3cc4cccc(C)c4nc3s2)c1C,-18.2%,–
NCC[C@H]1CCC[C@H](CCN)N1,-1.4%,–
CC(C)OCCCn1c(=S)[nH]c2ncccc2c1=O,–,2510 nM (active)
S=c1c2[nH]cnc2ncn1CCSc1ncnc2nc[nH]c12,-16.9% [at 11.4 µM],–
CCOc1ccc(OCc2ccc(C(=O)NCc3cccnc3)o2)cc1,–,8910 nM (active)
COc1cccc(C2C3(C#N)C(N)=NC(OC)(OC)C23C#N)c1 (configuration not stated),-22.7%,–
CS(=O)(=O)N1CCC[C@@]2(CCN(c3ccncc3)C2)C1,-0.751%,–
Cc1cccc(CNc2cc(-c3ccc(C(=O)N(C)C)cc3)ncn2)c1,–,15800 nM (active)
Cc1cc(SC(C)C(=O)Nc2c(C)n(C)n(-c3ccccc3)c2=O)nc2ccccc12 (configuration not stated),–,1000 nM (active)
CN(C)S(=O)(=O)c1ccc(NC(=O)c2cc(F)c(F)cc2Cl)cc1,7.7%,–
N#Cc1cc(-c2ccc(Cl)cc2)cnc1Sc1ccccc1,–,398 nM (active)
COC(=O)N1CCC2(CCN(C(=O)Nc3ccccc3)CC2)CC1,-5.21%,–
CCOC(=O)c1c(-c2cccc(C)c2)csc1NC(=O)c1c(-c2ccccc2)noc1C,6.98%,–

SMILES,"activity, negative = inhibition",AC50
CCN1CCN(C(c2ccccn2)c2c(NC(=O)c3ccccc3)sc(C)c2C)CC1 (configuration not stated),-13.5%,–
CC(C)(C)NCC[C@@H](O)c1cc(C(F)(F)F)nc2c(C(F)(F)F)cccc12,-9.91% [at 2.29 µM],–
CN(C)c1ncc2nc(-c3ccc(F)cc3)c(=O)n(C[C@H]3CCCO3)c2n1,–,2510 nM (active)
COC(=O)N1CCC2(CCCN(Cc3ccccc3OC)C2)CC1,-13.1%,–
Cc1cc(O)c(/C=N/Nc2cccc(Cl)c2)c(=O)o1,–,2240 nM (active)
CCc1cc2c(nc1CC)CCN(CC/C(C)=N/OC[C@H]1O[C@H](c3ccccc3)C=C[C@@H]1Oc1ccc(OC)cc1)C2,0.11% [at 11.4 µM],–
O=S(=O)(c1cccc2c(I)cccc12)N1CCCNCC1,–,10000 nM (active)
CC(Cc1ccccc1)N/C=C1\CC(=O)NC1=O (configuration not stated),-19.7%,–
CN1C(=C2C(=O)OC(C)(C)OC2=O)Sc2ccccc21,–,11200 nM (active)
Cc1cc2sc(C)[n+](CCCOS(=O)(=O)O)c2cc1C,-10.3% [at 11.4 µM],–
C=CCN(CC=C)C(=O)C(=O)c1cc(C)n(-c2ccc([N+](=O)[O-])cc2)c1C,-5.98%,–
Cc1cc(C)n(-c2nc(NCC(C)O)c3c4c(sc3n2)COC(C)(C)C4)n1 (configuration not stated),–,8910 nM (active)
N#Cc1nc(-c2cccs2)oc1NCc1ccccc1,–,1120 nM (active)
O=C1C=CC(=Nc2cccc3c(N=C4C=CC(=O)O4)cccc23)O1,-14% [at 11.4 µM],–
CCCOc1ccc(C(=O)CCNc2ccc(C)c(Cl)c2)cc1,–,891 nM (active)
COc1ccc2nc(C)cc(SCC(=O)Nc3c(C)cc(C)cc3C)c2c1,-12.6%,–
Cn1c(=O)c(-c2cc(F)cc(F)c2)nc2cncnc21,–,631 nM (active)
CC(=O)N1CCC2(CC1)CCN(c1ccccn1)CC2,1.45%,–
CO[C@@H]1COC(=O)[C@H]2CCCN2C(=O)C/C=C\[C@@H](C)[C@H](OC)COC(=O)[C@H]2CCCN2C(=O)C/C=C\[C@H]1C,-18.1% [at 11.4 µM],–
CCOC(=O)c1[nH]c2cc(OC)c(OC)cc2c1NC(=O)c1nonc1C,–,1000 nM (active)
NC(=O)C1=CN([C@@H]2O[C@@H](COP(=O)(O)OP(=O)(O)OC[C@@H]3O[C@H](n4cnc5c(N)ncnc54)[C@@H](OP(=O)(O)O)[C@@H]3O)[C@H](O)[C@@H]2O)C=CC1,10.8%,–
COc1ccc(S(=O)(=O)N2CC3CCCN3c3ccc(C(F)(F)F)cc32)cc1 (configuration not stated),–,12600 nM (active)
COc1ccc(O[C@H]2C=C[C@@H](c3ccccc3)O[C@H]2CO/N=C(/C)CCC(=O)OC[C@@H]2O[C@H](C#Cc3ccccc3)C=C[C@@H]2Oc2ccc(C)cc2)cc1,-5.99% [at 11.4 µM],–
COc1ccc(NC(=O)c2cc(C(C)C)on2)cc1OC,–,15800 nM (active)
Nc1nc(Br)c2c(F)cccc2c1-c1ccc(Cl)cc1,–,3550 nM (active)

SMILES,"activity, negative = inhibition",AC50
CC(C)c1ccccc1S(=O)c1ccccc1C(C)(C)O (configuration not stated),-10.7% [at 2.29 µM],–
Cc1nc2cnc(N(C)C)nc2n(Cc2cccs2)c1=O,–,1260 nM (active)
COC(=O)CSc1nc(C)cc(C(F)(F)F)c1C#N,–,2000 nM (active)
Cc1ccccc1C(=O)NNC(=O)c1ccc(F)cc1,2.52%,–
C/C(CCC(=O)OC[C@@H]1O[C@H](C#Cc2ccccc2)C=C[C@@H]1Oc1ccc(C)cc1)=N/O[C@@H](C)CN1CCCc2nc(C)c(C)cc21,-8.42% [at 11.4 µM],–
CC(C(=O)Nc1cccnc1)N1C(=O)C2C3C=CC(C3)C2C1=O (configuration not stated),-24.9%,–
C=CCNC(=S)N/N=C/c1ccc(OCc2ccccc2)cc1,–,14100 nM (active)
CCCCCCCCCCCCC/C=C\[C@@H](O)[C@H](CO)NC(C)=O,–,20000 nM (active)
CO[C@H]1OC[C@@]2(C)[C@@H]3C4=C(CN2C(=O)OC(C)(C)C)[C@H](C)[C@H](CO)[C@H](CO)[C@H]4CC[C@H]13,-18.6%,–
Cc1cc(Cl)nc2ccc(Cc3ccc4nc(Cl)cc(C)c4c3)cc12,-13.2% [at 2.29 µM],–
CN1CCN(c2ccnc(-c3ccc(N(C)C)cc3)n2)CC1,–,794 nM (active)
C[C@H]1COC(=O)[C@H](Cc2ccccc2)NC(=O)[C@@H](C)COC(=O)[C@H](Cc2ccccc2)NC1=O,9.1% [at 11.4 µM],–
Nc1ncnc2nc(N3CCN(CCO)CC3)[nH]c12,-1.17% [at 2.29 µM],–
CC[n+]1c(P(=O)([O-])c2ccccc2)[nH]c2ccccc21,–,inactive
CC(=O)NC1(c2cccc(F)c2)CCN(CC(=O)NC2CCCCC2)CC1,-13.1%,–
CS(=O)(=O)N1CCC[C@@]2(CCN(c3ccccn3)C2)C1,-10.5%,–
CCC1CCc2c(c3ccccc3[nH]c2=O)O1 (configuration not stated),–,562 nM (active)
Cc1ccc(C)c(S(=O)(=O)N2CCC(c3nc4c(nnn4Cc4ccc(F)cc4)c(=O)[nH]3)CC2)c1,-22.9%,–
Cc1cccc(-n2nc([N+](=O)[O-])c(=NCc3cccnc3)n2O)c1,–,2000 nM (active)
COc1cc2nc(N(C)CCCNC(=O)[C@@H]3CCCO3)nc(N)c2cc1OC,-14% [at 25.6 µM],–
CCOc1ccc(N(CCC#N)S(=O)(=O)c2ccc(OC)cc2)cc1,2.01%,–
COC(=O)N1CC(=O)N(OC)C1c1ccc(Cl)cc1Cl (configuration not stated),-9.57%,–
Cc1cc(Cl)ccc1NC(=O)CN1CCC(C(O)(c2ccccc2)c2ccccc2)CC1,-9.89%,–
COC(Cc1nnc(SC)n1-c1ccc(Cl)cc1)OC,20%,–
N[C@@H](CS(=O)O)C(=O)O,-13.2%,–

SMILES,"activity, negative = inhibition",AC50
O=C(O)[C@@H]1CCCN1,-12% [at 11.4 µM],–
Cc1cccc(CNc2ncncc2-c2ccc3c(c2)OCO3)c1,–,126 nM (active)
O=C(c1cnccn1)N1CCC2(CCCN(c3ncccn3)C2)CC1,-20.1%,–
CC[C@]1(c2ncc[nH]2)Cc2ccccc2O1,-31%,–
COc1nnc(OC)c2ccccc12,–,2510 nM (active)
CCC(CC)C(=O)NCCN1CCN(C(=O)C(CC)CC)CC1,4.35%,–
CSC1=N/C(=C\c2ccc3c(c2)OCO3)C(=O)S1,–,1000 nM (active)
Cc1ccc(C)c(NC(=O)Cn2c([N+](=O)[O-])cnc2C)c1,-3.91%,–
CCOc1ccc2[nH]c(=O)c(CN(CCc3ccccc3)C(=O)N3CCCC3)cc2c1,–,14100 nM (active)
Nc1ccccc1Nc1ccccc1,–,25100 nM (active)
COc1cccc(-c2cc(N(C)Cc3ccco3)ncn2)c1,–,794 nM (active)
COc1cccc2cc(NC(=O)C3CCCCC3)c(=O)oc12,–,1260 nM (active)
O=c1cnc2cnc(Nc3ccccc3)nc2n1Cc1ccc(F)cc1,–,1000 nM (active)
O=C(CCNC(=O)c1ccccc1)OCN1C(=O)c2ccccc2C1=O,–,2240 nM (active)
COc1cc(-c2nnc(-c3ccc(N4CCOCC4)cc3)o2)cc(OC)c1OC,-18.7%,–
COc1cccc([C@@H]2Oc3ccc(OC)cc3/C(=N/OC[C@@H](O)COCc3ccco3)[C@@H]2O)c1,-3.42% [at 11.4 µM],–
O=C(O)c1ccccc1C(=O)Nc1ccc(S(=O)(=O)Nc2nccs2)cc1,-0.159% [at 25.6 µM],–
CN(Cc1ccco1)c1ncncc1-c1cccnc1,–,5010 nM (active)
Cc1ccc(S(=O)(=O)N(CC(=O)N2CCN(c3ccc(F)cc3)CC2)C2CCCCC2)cc1,0.812%,–
CSc1ccc2nnc(-c3cccc(F)c3)n2n1,–,3160 nM (active)
O=C1C2=CC[C@@H]3C(=O)N(c4ccc(F)cc4F)C(=O)[C@H]3[C@H]2[C@H](O)[C@H]2O[C@H]12,-3.38% [at 11.4 µM],–
CC(=O)OC[C@@H]1O[C@H](CCO/N=C(\C)CCC(=O)OC[C@@H]2O[C@H](C#Cc3ccccc3)C=C[C@@H]2Oc2ccc(C)cc2)C=C[C@@H]1OC(C)=O,-1.59% [at 11.4 µM],–

# Source: PubChem BioAssay AID1851 (National Center for Advancing Translational Sciences (NCATS), 2009)
